Reference: PubChem BioAssay AID624330 (Southern Research Specialized Biocontainment Screening …, 2012)
Values joined by “and” are separate entries in the source; they are usually repeats but may differ in a detail not shown here. Equal entries are not always repeated. The whole screen tested about 340,000 compounds, of which about 2,100 (0.62%) were called active.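 Rule for the calls: active = first-screen hits whose inhibition reached a set limit at any dose in the follow-up dose series; inconclusive = inhibition above the set first-screen limit but never retested; inactive = the rest.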 Only a sample is shown. Potency and affinity values are given separately.

target: Rac GTPase-activating protein 1 (Homo sapiens) (UniProt Q9H0H5); assay: blockers of MgcRacGAP-driven Rac1 GTP hydrolysis – biochemical, ADP Hunter fluorescence, primary and confirmatory, confirmation (AID 624330); conditions: MgcRacGAP-stimulated Rac1 GTP hydrolysis, at 30 µM, hits give high values, GST-tagged Rac1 F28L mutant substrate;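 note: fluorescence reports GDP produced by GAP-driven GTP hydrolysis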
Sequence (Q9H0H5 whole entry, looked up): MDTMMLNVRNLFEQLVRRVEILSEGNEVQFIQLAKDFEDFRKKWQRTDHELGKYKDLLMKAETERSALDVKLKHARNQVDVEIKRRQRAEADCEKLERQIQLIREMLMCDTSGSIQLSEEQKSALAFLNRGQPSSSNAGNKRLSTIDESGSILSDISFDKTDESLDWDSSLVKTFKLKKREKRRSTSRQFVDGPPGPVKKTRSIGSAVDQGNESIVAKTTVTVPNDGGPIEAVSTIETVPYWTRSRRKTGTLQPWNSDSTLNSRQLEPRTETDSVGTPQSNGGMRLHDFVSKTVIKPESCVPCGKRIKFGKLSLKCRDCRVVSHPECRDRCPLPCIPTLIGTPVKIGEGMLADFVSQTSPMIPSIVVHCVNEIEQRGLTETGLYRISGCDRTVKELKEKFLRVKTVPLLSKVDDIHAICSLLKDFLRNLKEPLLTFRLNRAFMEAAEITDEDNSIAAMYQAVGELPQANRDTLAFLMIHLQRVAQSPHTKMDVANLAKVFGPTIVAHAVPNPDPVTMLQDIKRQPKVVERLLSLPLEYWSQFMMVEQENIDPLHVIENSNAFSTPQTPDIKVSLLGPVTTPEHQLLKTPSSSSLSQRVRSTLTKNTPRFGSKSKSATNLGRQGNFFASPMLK

inhibition, inactive:
O=C(NCc1ccccc1)c1cc(=O)c2ccccc2o1 3.22%, CSC[C@H]1CN(Cc2ccccc2)C(=O)[C@@H]1CC(=O)Nc1ccc(Br)cc1 11%, COCCCn1c(SCC(=O)NC(C)(C)C)nnc1-c1cccs1 9.91%, O=C(N/N=C/c1ccc(C(F)(F)F)cc1)c1ccncc1 5.6%, Cc1ccc(Nc2ncnc3ccccc23)cc1 12.6%, Fc1ccc(Nc2ncnc3ccccc23)cc1 9.64%, COc1ccc(-c2nsc(SCC(=O)NCC3CCCO3)n2)cc1 (stereo not given) 5.33%, O=C1C2C3C=CC(CC3)C2C(=O)N1c1ccc([N+](=O)[O-])cc1 (stereo not given) 12.6%, COc1ccnc(NCc2cccc(C(F)(F)F)c2)c1C#N -0.963%, COc1cccc(Cn2nc(C(=O)O)c3ccccc3c2=O)c1 0.46%, Cn1ccc(=O)c2cc([N+](=O)[O-])ccc21 9.86%, CCn1c2ccccc2c2cc(NC(=O)c3ccc([N+](=O)[O-])cc3)ccc21 8.32%, Cc1csc(SCC(=O)NC2CCC(C)CC2)n1 (stereo not given) -6.91%, O=C(c1ccco1)N1CCN=C1SCc1cccnc1 4.28%, CC(=O)Nc1ccc(NC(=O)C(C)Oc2ccc(Cl)cc2Cl)cc1 (stereo not given) 1.91%, CC(Oc1ccc(Cl)cc1Cl)C(=O)Nc1cccc(O)c1 (stereo not given) 9.91%, O=C(Nc1ccc(S(=O)(=O)N2CCOCC2)cc1)c1ccc(S(=O)(=O)N2CCOCC2)cc1 0.49%, O=C(O)C1CCCCC1C(=O)Nc1ccc(S(=O)(=O)N2CCCC2)cc1 (stereo not given) 6.7%, CCC(=O)Nc1ccc(NC(=O)c2ccc3c(c2)OCO3)cc1 11.5%, CCN(CC)c1ccc(NC(=O)c2ccc3c(c2)OCO3)c(C)c1 24.3%, CC(=O)Nc1ccc(C(=O)Nc2ccc(S(=O)(=O)N3CCOCC3)cc2)cc1 -2.26%, O=C(COC(=O)c1ccc2c(c1)OCO2)Nc1ccccc1 4.56%, O=C(O)[C@H]1CCCC[C@H]1C(=O)Nc1ccc(S(=O)(=O)N2CCOCC2)cc1 4.65%, NC(=O)c1ccc(NC(=O)COC(=O)c2ccc3c(c2)OCO3)cc1 2.24%, CCC[C@@H](CN1CCC[C@H]1CN1C(N)=NC[C@@H]1Cc1ccccc1)N1C[C@@H]([C@H](C)CC)N(CCCC2CCCC2)C1=N 12.3%, COc1ccccc1CNC(=O)COC(=O)Cc1c[nH]c2ccccc12 4.99%, CC1CCCC(C)N1CCCNC(=O)CN1C(=O)c2cccnc2Oc2ccc(Cl)cc21 (stereo not given) 6.32%, CCC(C)N1CCCCC1C(=O)Nc1c(C)cc(C)cc1C (stereo not given) 2.22%, CCc1ccc(NC(=O)CCc2nc3ccccc3[nH]2)cc1 10.8%, COc1ccc(Br)cc1CNc1ccccc1 26%, COc1ccc(Br)cc1CNc1ccc(S(N)(=O)=O)cc1 0.46%, CC(C)n1c(SCC(=O)Nc2nncs2)nnc1C1CC1 4.43%, NC(=O)C[C@H](NC(=O)c1ccc(Cl)cc1)C(=O)OCc1ccccc1 8.75%, COc1cccc(NC(=O)C(=O)c2cn(CC(=O)N3CCCC3)c3ccccc23)c1 10%, CN=c1scc(-c2ccccc2F)n1/N=C/c1ccc(O)c(O)c1O -8.6%, C=CCN=c1scc(-c2ccco2)n1/N=C/c1ccc(O)c(O)c1O -25.9%, COc1ccc(O)c(/C=N/n2c(-c3ccco3)csc2=Nc2cccnc2)c1 14.5%, CCN=c1scc(-c2ccco2)n1/N=C/c1ccc(OC)c(O)c1 28%, CCN=c1scc(-c2ccco2)n1/N=C/c1ccc(O)cc1 13.7%, COCCN=c1scc(-c2ccco2)n1/N=C/c1ccc(O)c(O)c1O -21.8%, CC(C)n1c(-c2ccco2)csc1=Nc1cccnc1 11.3%, CCN=c1scc(-c2ccc(F)cc2)n1/N=C/c1ccccn1 9.08%, CCCCc1ncc(CN2CCC(n3nccc3NC(=O)C(OC)c3ccccc3)CC2)[nH]1 (stereo not given) 8.08%, O=C(CN1CCN(Cc2ccccc2)C1=O)NCc1ccc(Cl)cc1 3.73%, NC(=O)COc1ccc(C(=O)NCC2(N3CCOCC3)CCCCC2)cc1 4.65%, Cc1ccc([C@H]2C[C@@H](O)[C@H](n3cc(COC(=O)c4ccccc4)nn3)CN2Cc2cccs2)cc1 -0.67%, COc1ccccc1NC(=O)c1ccc(NC(=O)COC(=O)c2cncc(Br)c2)cc1 5.46%, CC(C)CC1C(C#N)=C(N)OC2=C1C(=O)CC(c1ccccc1)C2 (stereo not given) -2.75%, COc1ccc(CCn2c(-c3cc([N+](=O)[O-])cc([N+](=O)[O-])c3)nc3nc4ccccc4nc32)cc1 4.41%, CN(Cc1cnccn1)C(=O)C1CCC(=O)N(CCc2ccc(Cl)cc2)C1 (stereo not given) 8.49%, COC(=O)c1ccc(OCC(O)CN2CCOCC2)cc1 (stereo not given) -9.81%, COc1ccc(CCNC(=O)N2CCOCC2)cc1 14.2%, CN1CCN(NC(=O)NC2CCCCC2)CC1 2.74%, COc1cc(NC(=O)c2cccs2)ccc1NC(=O)Cc1ccccc1 4.97%, N#Cc1cccc(NC(=O)CNc2cccc(S(=O)(=O)N3CCCC3)c2)c1 -1.55%, O=C(Nc1cccc(S(=O)(=O)N2CCOCC2)c1)c1c2c(nc3ccccc13)CCC2 11.9%, COC(c1ccccc1)c1nnc(CCC(=O)NCc2ccc3ncccc3c2)o1 (stereo not given) 9.84%, CCCN1CNC(=S)N(c2ccc(C)cc2C)C1 16.6%, CC(C)N(Cc1cc2ccccc2[nH]c1=O)C(=O)C(C)(C)C -1.34%, CCOC(=O)C(Sc1cc(C)nc(N)n1)C(C)=O (stereo not given) 0.9%, CCc1c(C)nc(N)nc1Cl -2.74%, COc1cc2c(cc1OC)C(C)=NCC2 5.87%, COc1cc2c(cc1OC)C(c1ccccc1)=NCC2 3.03%, Cc1cc(OCC(=O)OCC(=O)Nc2cc(S(=O)(=O)N3CCOCC3)ccc2Cl)ccc1Cl 2.85%, CCOC(=O)CN1C(=N)N(c2nc(NC(C)C)nc(NC(C)C)n2)CC1=O 7%, CCOC(=O)Cc1csc(NC(=O)CSc2nnnn2-c2ccc(CC)cc2)n1 8.91%, Cc1ccc(NC(=O)CCNC(=O)c2ccccc2Cl)cc1S(=O)(=O)N(C)C 2.79%, Cc1ccc(NC(=O)CCNC(=O)Nc2ccccc2)cc1S(=O)(=O)N(C)C 2.28%, CN1C(=O)N(C)c2cccc3cccc1c23 6.07%, CCN1/C(=N\N)c2cccc3cccc1c23 13.1%, Cc1oc(-c2cccc(F)c2)nc1CN1CCCN(C(=O)c2ccco2)CC1 9.79%, CCCCn1c(N)c(N(Cc2ccccc2OC)C(=O)C(C)Oc2ccc(Cl)cc2)c(=O)[nH]c1=O (stereo not given) 3.24%, Cc1ccc(S(=O)(=O)N(C)Cc2ccc(C(=O)NN=C(CC(C)C)CC(C)C)cc2)cc1 7.07%, CCn1cnc2c(Nc3cccc(Cl)c3)nc(C#N)nc21 12.9%, O=C(NCc1ccco1)c1cc2sccc2n1Cc1ccccc1 12.8%, O=C(NCc1ccco1)c1ccccc1 4.89%, O=C(Cn1c(C(=O)NCCCN2CCOCC2)cc2sccc21)c1ccccc1 29.1%, O=C(NCC1CCCO1)c1ccccc1 (stereo not given) -0.11%, CN1CCc2c(n(CC(O)CNCc3ccccc3)c3ccccc23)C1=O (stereo not given) 8.39%, COc1cc(C(F)(F)F)c(C(=O)N(C)Cc2ccc(Cl)c(Cl)c2)cn1 5.07%, O=C(CN1C(=O)c2ccccc2S1(=O)=O)Nc1ccc(S(=O)(=O)N2CCCC2)cc1 -4.76%, O=S(=O)(c1ccc(Cl)cc1)N1CCCCCC1 4.19%, CN1CCN(S(=O)(=O)c2ccc(Cl)cc2)CC1 4.29% and 1.92%, Cc1ccc(S(=O)(=O)NCCc2ccccc2)cc1 8.77%, Cc1ccc(S(=O)(=O)N2CCC(C(=O)N3CCCC(C(F)(F)F)C3)CC2)cc1C (stereo not given) 5.5%, CCOC(=O)C1=C(C)N(C)C(=O)NC1c1cc2c(cc1[N+](=O)[O-])OCO2 (stereo not given) 11.2%, CCOC(=O)C1=C(C)NC(=O)CC1c1cc2c(cc1Br)OCO2 (stereo not given) 14.8%, COc1ccc(CC(Cc2ccc(OC)c(OC)c2)NC=O)cc1OC 8.2%, O=C(Nc1ccccc1C(=O)Nc1ccccc1)c1ccco1 3.51%, CCOc1ccc(N2C(=O)C3C(c4ccccc4F)NN(C(=O)c4ccc(C)cc4)C3C2=O)cc1 (stereo not given) -3.94%, CC(=O)C1C(c2ccc([N+](=O)[O-])cc2)c2c(noc2C)CC1(C)O (stereo not given) -3.68%, CC(C)(C)OC(=O)n1cc(/C=N/NC(=O)c2ccco2)c2ccccc21 6.56%, O=C(O)CCCN1C(=O)/C(=C/c2ccc(-c3nc4ccccc4s3)o2)SC1=S 11.9%, O=C(O)CCCN1C(=O)/C(=C\c2ccc(-c3nc4ccccc4s3)o2)SC1=S 10.4%, COc1ccc(NC(=O)CNC(c2ccccc2)c2ccccc2)cc1Cl 5.6%
